Laboratory results as given in PubChem BioAssay.
The source made the active and inactive calls. Unless noted, how the calls were made is not given here.

Key:
[1] = A549 cell viability effects, profiling panel, calcein-AM fluorescence, 48 h, basal (AID 1162); details: higher = more signal; further: test concentration not given here
[2] = adipocyte viability effects, profiling panel, cell-based, 3T3-L1 adipocytes, calcein-AM fluorescence, 48 h, basal (AID 1163); details: 3T3-L1 adipocytes viability, higher = more signal; further: test concentration not given here
[3] = HepG2 cell viability effects, profiling panel, calcein-AM fluorescence, 48 h, basal (AID 1164); details: higher = more signal; further: test concentration not given here
[4] = MM1S cell viability effects, profiling panel, calcein-AM fluorescence, 48 h, basal (AID 1165); details: higher = more signal;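 further: viability of MM1S multiple myeloma cells under basal unstimulated conditions; test concentration not given here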
[5] = basal RPMI8226 viability, no added stimulus, profiling panel, cell-based, calcein-AM fluorescence, 48 h, PK04 Diversity Set (AID 1166); details: RPMI8226 myeloma viability, higher = more signal;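 further: cells grown under basal conditions without added stimulus; test concentration not given here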
[6] = basal HepG2 mitochondrial membrane potential changes, profiling panel, cell-based, JC-1 fluorescence, 24 h, 100 nL compound (AID 1167); details: higher = more signal; further: test concentration not given here
[7] = basal 3T3-L1 adipocyte mitochondrial potential changes, profiling panel, cell-based, JC-1 fluorescence, 3T3-L1 adipocytes, 24 h, 100 nL compound (AID 1168); details: JC-1 mitochondrial fluorescence, higher = more signal, called active from +8 up or from −8 down; further: test concentration not given here
[8] = basal RPMI8226 mitochondrial membrane potential changes, profiling panel, cell-based, JC-1 fluorescence, 24 h, 100 nL compound (AID 1169); details: RPMI8226 myeloma, JC-1 mitochondrial potential fluorescence, higher = more signal; further: test concentration not given here
[9] = basal MM1S mitochondrial membrane potential changes, profiling panel, cell-based, JC-1 fluorescence, 24 h, 100 nL compound (AID 1170); details: higher = more signal; further: test concentration not given here
[10] = A549 lung cancer cell viability effects, profiling panel, resazurin fluorescence, 24 h, PK04 Diversity Set (AID 1171); details: higher = more signal, called active from +8 up or from −8 down; further: test concentration not given here
[11] = HepG2 liver cancer cell viability effects, profiling panel, resazurin fluorescence, 24 h, PK04 Diversity Set (AID 1172); details: higher = more signal; further: test concentration not given here
[12] = basal S. cerevisiae growth modulation, no modifier, primary screen, OD600, strain BY4716, 24 h, basal condition (AID 1173); details: OD600, 24 h, higher = more signal, called active from +8 up or from −8 down
[13] = MM1S myeloma cell viability, profiling panel, resazurin fluorescence, basal, 24 h, PK04 Diversity Set (AID 1174); details: higher = more signal, called active from +8 up or from −8 down;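 further: MM1S multiple myeloma cell line; test concentration not given here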
[14] = target: Dihydroorotate dehydrogenase (quinone), mitochondrial (Plasmodium falciparum (isolate 3D7)) (UniProt Q08210); experiment: PfDHODH enzyme inhibitors, primary screen, biochemical, C-terminal His tag, absorbance 600 nm (AID 1175); details: DCIP absorbance 600 nm, higher = more signal, called active from +8 up or from −8 down;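 further: recombinant parasite enzyme with a five histidine tag at its C terminus; test concentration not given here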
[15] = P. aeruginosa biofilm formation inhibitors, primary screen, strain PAO1, LB-PBS medium, absorbance 600 nm (AID 1176); further: test concentration not given here; details: P. aeruginosa PAO1 growth/biofilm, A600, 12 h; higher = more signal
[16] = S. cerevisiae RM11-1a growth modifiers, primary screen, strain RM11-1a, OD600, basal, 24 h (AID 1177); details: OD600, 24 h, higher = more signal, called active from +8 up or from −8 down;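 further: cultures grown under basal conditions with no added stressor; test concentration not given here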
[17] = E. coli acrAB mutant growth effects, primary screen, E. coli filamentation inducers, strain DRC39, OD650, 24 h (AID 1178); details: higher = more signal, called active from +8 up or from −8 down;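 further: growth measured as culture turbidity by optical density at 650 nm; test concentration not given here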
[18] = E. coli acrAB mutant growth effects, primary screen, E. coli filamentation inducers, strain DRC39, OD650, 48 h (AID 1179);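 further: screen aims at cell division blockers that make cells filament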; details: E. coli DRC39 delta-acrAB growth, higher = more signal, called active from +8 up or from −8 down
[19] = RPMI8226 myeloma cell viability, profiling panel, resazurin fluorescence, basal, 24 h, PK04 Diversity Set (AID 1180); details: higher = more signal;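 further: RPMI8826 multiple myeloma cell line at 5000 cells per well; test concentration not given here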
[20] = target: E3 ubiquitin-protein ligase XIAP (Homo sapiens) (UniProt P98170); experiment: XIAP binders, primary screen, biophysical, small-molecule microarray, fluorescence 635 nm (AID 1181); details: small-molecule microarray binding, higher = more signal;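 further: score merges 667 nm emission and signal to noise over triplicate slides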
Sequence of E3 ubiquitin-protein ligase XIAP (Homo sapiens) (P98170 whole entry, looked up): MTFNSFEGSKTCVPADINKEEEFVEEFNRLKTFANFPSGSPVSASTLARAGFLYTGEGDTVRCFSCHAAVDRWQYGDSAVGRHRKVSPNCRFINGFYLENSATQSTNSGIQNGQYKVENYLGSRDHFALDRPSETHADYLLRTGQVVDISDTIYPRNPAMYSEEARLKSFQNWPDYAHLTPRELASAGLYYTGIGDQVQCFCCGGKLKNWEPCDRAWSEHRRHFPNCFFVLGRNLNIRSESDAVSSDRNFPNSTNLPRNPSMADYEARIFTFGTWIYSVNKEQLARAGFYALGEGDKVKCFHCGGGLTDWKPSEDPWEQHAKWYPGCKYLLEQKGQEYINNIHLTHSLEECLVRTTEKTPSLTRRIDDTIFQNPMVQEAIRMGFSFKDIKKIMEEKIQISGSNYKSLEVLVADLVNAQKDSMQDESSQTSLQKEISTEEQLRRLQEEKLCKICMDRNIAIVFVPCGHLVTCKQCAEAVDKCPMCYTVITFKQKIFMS

Sequence of Dihydroorotate dehydrogenase (quinone), mitochondrial (Plasmodium falciparum (isolate 3D7)) (Q08210 whole entry, looked up): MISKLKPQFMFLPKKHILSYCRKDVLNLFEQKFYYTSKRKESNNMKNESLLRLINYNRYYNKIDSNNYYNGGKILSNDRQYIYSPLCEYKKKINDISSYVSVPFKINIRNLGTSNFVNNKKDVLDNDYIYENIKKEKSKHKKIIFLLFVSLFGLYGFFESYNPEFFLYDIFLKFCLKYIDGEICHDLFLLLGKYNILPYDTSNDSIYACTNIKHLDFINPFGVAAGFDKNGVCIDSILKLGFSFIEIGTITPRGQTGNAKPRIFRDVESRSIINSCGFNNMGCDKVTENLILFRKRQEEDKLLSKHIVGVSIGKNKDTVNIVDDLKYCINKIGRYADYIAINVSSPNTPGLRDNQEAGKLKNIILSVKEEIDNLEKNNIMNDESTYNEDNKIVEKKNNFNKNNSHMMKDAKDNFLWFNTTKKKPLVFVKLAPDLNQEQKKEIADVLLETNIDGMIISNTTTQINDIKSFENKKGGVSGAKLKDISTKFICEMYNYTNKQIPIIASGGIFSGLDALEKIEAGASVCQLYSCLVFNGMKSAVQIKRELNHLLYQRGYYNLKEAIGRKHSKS

Structure (SMILES)	z-score [1]	z-score [2]	z-score [3]	z-score [4]	z-score [5]	z-score [6]	z-score [7]	z-score [8]	z-score [9]	z-score [10]	z-score [11]	z-score [12]	z-score [13]	composite z-score [14]	z-score [15]	z-score [16]	z-score [17]	z-score [18]	z-score [19]	composite z-score [20]
C[C@H]1CC[C@H]2C(=O)O[C@H](COc3ccc(C(C)(C)C)cc3)CN2[C@@H]1c1ccc(Br)cc1	0.354	0.356	0.573	0.0772	-2.09	-0.568	-0.372 (inactive)	-0.841	1.33	0.636 (inactive)	-0.158	-0.407 (inactive)	0.422 (inactive)	0.159 (inactive)	-0.409 (inactive)	-0.0809 (inactive)	-1.42 (inactive)	-1.37 (inactive)	0.432	-0.19
COC(=O)C1=C(C)N(Cc2ccccc2)[C@]23O[C@](C(=O)OC)(C(=O)N2[C@@H]1c1ccccc1)C(C(=O)OC)=C3C(=O)OC	-0.321	1.48	0.0331	-1.45	-3.2	0.483	0.725 (inactive)	-0.256	-0.239	-0.645 (inactive)	-0.0934	-1.32 (inactive)	1.08 (inactive)	-2.7 (inactive)	-0.965 (inactive)	-0.511 (inactive)	-0.907 (inactive)	-1.26 (inactive)	0.345	-0.254
CCOC(=O)[C@H](Cc1ccccc1)NC(=O)CCC1CC(OC(=O)NCCc2ccc(F)cc2)CC2(CCCC(COC(=O)NCCc3ccccc3OC)O2)O1 (stereo not given in full)	-0.793	-0.702	0.492	-2.99	-1.42	0.723	0.3 (inactive)	0.165	-1.02	-0.301 (inactive)	-0.0425	0.456 (inactive)	-0.288 (inactive)	-0.732 (inactive)	0.626 (inactive)	0.476 (inactive)	-0.0222 (inactive)	-1.19 (inactive)	0.0228	-0.0796
CON=C[C@@H](C)[C@H](OCc1ccccc1)C(C)C	-1.1	0.425	-0.0832	-0.43	-1.01	0.0714	0.634 (inactive)	-0.408	0.699	0.073 (inactive)	-0.304	-0.639 (inactive)	0.548 (inactive)	-2.72 (inactive)	0.298 (inactive)	-0.919 (inactive)	-1.29 (inactive)	-2.73 (inactive)	-0.32	-0.409
CC(=O)OC[C@H]1O[C@@H](ON=C(C)CCN2CCCc3nc(C)c(C)cc32)[C@H](OC(C)=O)[C@@H](OC(C)=O)[C@@H]1OC(C)=O	-0.984	0.191	-0.563	-1.05	-2.45	-0.0457	0.553 (inactive)	-0.572	-0.903	0.0264 (inactive)	-0.288	0.131 (inactive)	0.188 (inactive)	-2.04 (inactive)	-0.503 (inactive)	-0.45 (inactive)	-0.925 (inactive)	-1.26 (inactive)	0.529	-0.138
Cc1cc2c(nc1C)CCCN2CC(O)CN1CCCc2nc(C)c(C)cc21	-0.254	-0.0412	-0.949	-0.0227	0.391	0.00162	-0.414 (inactive)	-0.108	0.382	0.189 (inactive)	0.269	0.0477 (inactive)	-0.644 (inactive)	0.0382 (inactive)	0.979 (inactive)	0.255 (inactive)	-0.494 (inactive)	-0.242 (inactive)	0.399	1.12
CSCC[C@@H]1NC(=O)CC=C[C@@H](C)COC(=O)[C@@H](C)COC1=O	0.63	0.115	1.47	0.269	0.341	0.852	0.0903 (inactive)	-0.994	-0.122	0.377 (inactive)	0.414	-0.739 (inactive)	0.574 (inactive)	0.0037 (inactive)	-0.708 (inactive)	-0.24 (inactive)	0.422 (inactive)	-0.962 (inactive)	0.249	-0.0525
CCOC(=O)[C@H](CC(C)C)NC(=O)CCC1CC(OC(=O)NCc2cccc3ccccc23)CC2(CCCC(COC(=O)NCC3CCCCC3)O2)O1 (stereo not given in full)	-0.15	1.09	-0.993	-2.66	-1.28	0.895	-0.0758 (inactive)	0.273	-0.929	0.945 (inactive)	0.865	-0.0452 (inactive)	1.27 (inactive)	-2.33 (inactive)	-1.45 (inactive)	-0.288 (inactive)	-0.765 (inactive)	-0.0838 (inactive)	0.463	-0.0333
C[C@@H](ON=C1[C@H]2CCn3c(=O)n(-c4ccccc4)c(=O)n3[C@H]2[C@H](O)[C@@H]2O[C@H]12)c1cn([C@@H]2COC[C@H]2O)nn1	0.0219	-0.15	0.373	-0.289	-0.292	-0.377	-1.84 (inactive)	-0.0731	-0.696	0.0264 (inactive)	-0.311	0.337 (inactive)	-0.739 (inactive)	-0.642 (inactive)	0.523 (inactive)	-1.01 (inactive)	0.0645 (inactive)	-0.317 (inactive)	-0.715	-0.189
CC[C@@H](c1ccccc1)n1c(=O)n2n(c1=O)[C@H]1[C@H](O)[C@@H]3O[C@@H]3C(=O)[C@H]1CC2	-0.0457	1.16	-0.481	-3.07	-2.84	-0.914	-0.491 (inactive)	-0.924	-1.72	-0.565 (inactive)	-0.797	-1.57 (inactive)	-2.15 (inactive)	0.807 (inactive)	-0.626 (inactive)	-0.552 (inactive)	0.285 (inactive)	0.216 (inactive)	-2.04	0.0641
COc1ccc(COC(=O)NN=C2C[C@@H](O)[C@@H](O)[C@@H]3[C@@H]4C(=O)N(c5ccc(F)cc5F)C(=O)[C@@H]4CC[C@H]23)cc1	0.0819	0.232	-1.01	0.698	-0.887	0.361	-0.982 (inactive)	-0.112	-1.07	0.764 (inactive)	-0.238	-0.291 (inactive)	0.317 (inactive)	0.0067 (inactive)	0.307 (inactive)	-0.461 (inactive)	-0.0692 (inactive)	0.138 (inactive)	0.643	0.0674
CCOC(=O)[C@H](Cc1ccccc1)NC(=O)CCC1CC(OC(=O)NCc2cccc3ccccc23)CC2(CCCC(COC(=O)NCc3cccc(C(F)(F)F)c3)O2)O1 (stereo not given in full)	1.84	-0.244	1.14	-0.709	0.607	3.94	0.918 (inactive)	-0.284	-0.868	-0.106 (inactive)	-0.256	-0.168 (inactive)	0.415 (inactive)	-0.873 (inactive)	0.675 (inactive)	0.473 (inactive)	0.213 (inactive)	-0.215 (inactive)	-0.573	0.158
C#CCCCON=C1C[C@@H](O)[C@@H](O)[C@@H]2[C@@H]3C(=O)N(c4cccc(Oc5ccccc5)c4)C(=O)[C@@H]3CC[C@H]12	1.08	0.139	0.411	0.632	0.116	0.862	0.57 (inactive)	-0.263	-1.29	0.19 (inactive)	0.331	-0.351 (inactive)	1.08 (inactive)	-1.48 (inactive)	0.553 (inactive)	-0.0064 (inactive)	0.899 (inactive)	0.401 (inactive)	1.94	-0.0832
COCOc1ccc(Br)cc1C(=O)[C@@H]1O[C@H]1c1cccc(OC)c1	0.131	0.314	-0.418	-2.86	-1.51	-1.39	-0.276 (inactive)	-0.724	-0.261	-0.486 (inactive)	-0.0514	-8.36 (active)	-1.86 (inactive)	0.0095 (inactive)	-0.257 (inactive)	0.45 (inactive)	0.534 (inactive)	0.35 (inactive)	-0.516	0.184
CO[C@H]1COC(=O)CC=C[C@H](C)[C@@H](OC)COC(=O)[C@H](C)COC(=O)CC=C[C@@H]1C	0.389	-0.376	1.05	0.199	-1.03	1.86	0.352 (inactive)	-0.316	-0.326	-0.132 (inactive)	0.531	-0.319 (inactive)	0.254 (inactive)	0.491 (inactive)	-0.838 (inactive)	0.606 (inactive)	0.827 (inactive)	0.0975 (inactive)	-0.501	-0.256
